About 79,000 compounds went through this panel and 15% of them were active in at least one assay; those are over-represented in the sample as a whole. The source made the active and inactive calls. No stated cut-off is given here; in the data, active means growth inhibition above about 70%; inactive means the rest.
Key:
[1] = NCI Yeast Anticancer Drug Screen. Data for the rad50 strain (AID 155);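 further: 0% = growth of vehicle-only cultures of the same strain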; conditions: S. cerevisiae rad50 strain growth inhibition; at 50.0 µM; active compounds read high
Method in brief: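 Inhibition values express reduced yeast growth in compound-treated cultures relative to vehicle-treated controls.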

[2] = NCI Yeast Anticancer Drug Screen. Data for the mec2-1 strain (AID 157); conditions: S. cerevisiae mec2-1 strain, at 50.0 µM, active compounds read high
Method in brief: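 Each compound was tested on mec2-1 yeast, a strain altered in DNA damage repair or cell cycle control. Growth inhibition is reported relative to vehicle.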

[3] = NCI Yeast Anticancer Drug Screen. Data for the sgs1 mgt1 strain (AID 161);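 further: 0% = growth of cultures given vehicle only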; conditions: S. cerevisiae sgs1 mgt1 strain, at 50.0 µM, active compounds read high
Method in brief: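 Mutant yeast exposed to compound; growth scored against vehicle-only wells.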

[4] = NCI Yeast Anticancer Drug Screen. Data for the cln2 rad14 strain (AID 165);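 further: 0% = growth equal to vehicle treated cultures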; conditions: S. cerevisiae cln2 rad14 strain, at 50.0 µM, active compounds read high
Method in brief: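 Test compounds were added to cln2 rad14 yeast cultures; inhibition of growth was then determined by comparison with vehicle treatment.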

[5] = NCI Yeast Anticancer Drug Screen. Data for the bub3 strain (AID 167); conditions: S. cerevisiae bub3 mutant strain, at 50.0 µM, active compounds read high
Method in brief: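 Steps: expose the mutant yeast strain to compound; grow alongside vehicle-treated cultures; measure growth; express inhibition against the vehicle cultures.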

[6] = NCI Yeast Anticancer Drug Screen. Data for the mlh1 rad18 strain (AID 175); conditions: S. cerevisiae mlh1 rad18 strain growth inhibition; at 50.0 µM; active compounds read high
Method in brief: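 Inhibition values reflect reduced growth of mutant yeast versus vehicle-treated controls following compound exposure; the mutations affect DNA damage repair.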

Measured: growth inhibition

BrCCCOc1ccccc1
inactive: [1] -23.7% | [2] -32.8% | [3] -5.65% | [4] -2.9% | [5] -2.4% | [6] 0.7%

CCCCC(CC)CCC(O)CC(C)C (configuration not stated)
inactive: [1] -10.2% | [2] -11.3% | [3] 14.6% | [4] 10.8% | [5] 13.8% | [6] 5.25%

CCOC(=O)c1c(C(F)(F)F)oc2c1ccc1nc3nonc3nc12
inactive: [1] 43.6% | [2] 21.6% | [3] 23.1% | [4] 27.5% | [5] 20.9% | [6] 35%

Ic1ccc(-c2ccccc2)cc1
inactive: [1] -2.95% | [2] -7.7% | [3] 12.1% | [4] -57.7% | [5] 34% | [6] 29.7%

CCOC(=O)OC1CCC2(C)C(=CCC3C2CCC2(C)C(C(C)CCCC(C)C)CCC32)C1 (configuration not stated)
inactive: [1] -3.95% | [2] -19.1% | [3] 0.6% | [4] 9.5% | [5] 4.25% | [6] -4.3%

NC(=S)NNC(=O)C(Cc1ccccc1)NC(=O)OCc1ccccc1 (configuration not stated)
inactive: [1] 1.75% | [2] 17.7% | [3] 22.9% | [4] -7.6% | [5] 15.7% | [6] 11.4%

CCOc1ccc(-n2c(C)c(COC(=O)NC)c(COC(=O)NC)c2C)cc1
active: [6] 92.5%
inactive: [1] 16.1% | [2] -5.9% | [3] 68.9% | [4] 3.8% | [5] 67.2%

CC1c2ncnc(N)c2CN1C(=O)c1ccccc1 (configuration not stated)
inactive: [1] 4.55% | [2] -6.85% | [3] -3.15% | [4] -20.2% | [5] 6.75% | [6] -4.55%

CC(C)CSCC1OC(n2cnc3c(N)nccc32)C(O)C1O (configuration not stated)
inactive: [1] -6.15% | [2] -13.8% | [3] -7.85% | [4] 10% | [5] -12.7% | [6] -20.4%

Cc1cc(=O)[nH]cn1
inactive: [1] 0.25% | [2] 6.2% | [3] -7.2% | [4] 7.45% | [5] 19.8% | [6] -4.9%

CC1CN=C(c2c(O)ccc3ccccc23)S1 (configuration not stated)
inactive: [1] 42.9% | [2] 31.5% | [4] 26.8% | [5] 34.4% | [6] 61.3%
active: [3] 79.8%

COc1ccc(N2C(=O)C3c4[nH]c5ccccc5c4C4CCC(C(C)(C)C)CC4C3C2=O)cc1OC (configuration not stated)
inactive: [1] 46.8% | [2] 18.4% | [3] 14.8% | [4] -3.4% | [5] 44.2% | [6] 38.1%

N#CC(NC12CC3CC(CC(C3)C1)C2)c1ccc2c(c1)OCO2 (configuration not stated)
inactive: [1] -14.9% | [2] -5.6% | [3] -20.9% | [4] -17.1% | [5] -47.8% | [6] -44.4%

CC(=O)Nc1ccc(C(N)=S)cc1
inactive: [1] 11.8% | [2] 7.5% | [3] 3.25% | [4] 5.4% | [5] 10.5% | [6] 4.1%

CCCCOC(=O)c1ccc(OCCCC)cc1
inactive: [1] 23.6% | [2] 19.6% | [3] 16.6% | [4] 13.2% | [5] 10.5% | [6] 17.8%

O=C(Nc1cc(C(=O)Nc2cccc(S(=O)(=O)O)c2)cc(C(=O)Nc2cccc(S(=O)(=O)O)c2)c1)c1cccc(C(=O)Nc2cc(C(=O)Nc3cccc(S(=O)(=O)O)c3)cc(C(=O)Nc3cccc(S(=O)(=O)O)c3)c2)c1
inactive: [1] -0.1% | [2] -0.1% | [3] -15.4% | [4] 3.4% | [5] 4.8% | [6] -5.55%

c1cc2c3c(cccc3c1)N1C(=N2)Sc2nc3ccccc3nc21
inactive: [1] 3.15% | [2] 13.5% | [3] -9.8% | [4] -5.2% | [5] 13.6% | [6] -3%

O=C(Nc1ccc(N=C=S)cc1Cl)c1cc(Cl)cc(Cl)c1O
active: [1] 82.3% | [3] 78.5% | [5] 82.5% | [6] 82.5%
inactive: [2] 56.9% | [4] 67.7%

CCC(CC)C1OCC(O)CO1 (configuration not stated) (tested in a mixture with another compound)
inactive: [1] 20.4% | [2] 2.7% | [3] 10% | [4] 6.85% | [5] 22.1% | [6] 17.4%

O=c1nc(-c2ccccc2)scc1-c1ccccc1
inactive: [1] -1% | [2] -10.6% | [3] 3.4% | [4] 19.1% | [5] 10% | [6] -10.1%

O=C(CCc1ccccc1C(=O)O)c1ccccc1O
inactive: [1] 0.7% | [2] -9.55% | [3] -3.35% | [4] 17.2% | [5] 5.5% | [6] -7.6%

C[N+](C)(C)c1ncncn1
inactive: [1] 2.05% | [2] 1.5% | [3] -10.8% | [4] -21% | [5] -25.3% | [6] -0.1%

Cc1nn(C(N)=S)c(C)c1N=Nc1ccc(O)cc1
inactive: [1] -5.2% | [2] -4.2% | [3] -4.9% | [4] -29.8% | [5] -11.2% | [6] 15.9%

Cn1cncc1CC1COC(=O)C1C(O)c1ccccc1 (configuration not stated)
inactive: [1] 11% | [2] 8.45% | [3] -14.2% | [4] -1.5% | [5] -26.9% | [6] -53.9%

C[S+](C)CCS(=O)(=O)[O-]
inactive: [1] 10.3% | [2] -6.45% | [3] -2.1% | [4] -30.4% | [5] 4.95% | [6] -13.2%

Oc1ccccc1CNc1ncc(Cl)cc1Cl
inactive: [1] 24.9% | [2] 16% | [3] 26.8% | [4] -5.15% | [5] 39.1% | [6] 19.4%

N#Cc1nc(CCC(C(=O)O)N2C(=O)c3ccccc3C2=O)oc1N (configuration not stated)
inactive: [1] 3.55% | [2] 15.2% | [3] -12.1% | [4] -0.55% | [5] -9.15% | [6] -46.9%

CCCCCCCCCCCCCCCCCCS
inactive: [1] -1.15% | [2] -25.3% | [3] -7.85% | [4] -14.7% | [5] 8.3% | [6] -5.7%

NNc1ncnc2c(C3OC(CO)C(O)C3O)[nH]nc12 (configuration not stated)
inactive: [1] 7% | [2] 6.35% | [3] 8.2% | [4] -70.3% | [5] 7.15% | [6] 8.95%

Cc1cccc(N=Nc2c(-c3ccccc3)nn(C(N)=S)c2C)c1C
inactive: [1] -19.8% | [2] -30.4% | [3] -18.4% | [4] -221% | [5] -9.95% | [6] -7.75%

O=S(=O)(CS(=O)(=O)N1CCCCC1)N1CCCCC1
inactive: [1] -3.8% | [2] -5.4% | [3] -3.4% | [4] -9.7% | [5] 6.7% | [6] 0.95%

O=c1c2c(c(=O)c(=O)c1=O)Nc1ccccc1N2
inactive: [1] 22.2% | [2] -6.15% | [3] 11.6% | [4] 34.7% | [5] 10.2% | [6] 15.7%

COC1OC2COC(c3ccccc3)OC2C(OC(C)=O)C1OS(=O)(=O)c1ccc(C)cc1 (configuration not stated)
inactive: [1] -2.7% | [2] 14.1% | [3] -5.35% | [4] 3.35% | [5] -4.65% | [6] 28.8%

CCCCCCCCCCN(CCCCCCCCCC)CC(O)c1cc(-c2ccc(Cl)cc2)nc2ccccc12 (configuration not stated)
inactive: [1] 25.6% | [2] 17.1% | [3] 39.4% | [4] 31.2% | [5] 34.6% | [6] 50.2%

CCN(CC)CN1C(=O)C2C3C=CC(C2C1=O)C1C2C(=O)N(CN(CC)CC)C(=O)C2C31 (configuration not stated)
inactive: [1] 2.8% | [2] -25.6% | [3] -27.6% | [4] -9.15% | [5] -47.5% | [6] -45.9%

O=C1CCC(C(=O)Nc2ccc(Cl)c(Cl)c2)N1 (configuration not stated)
inactive: [1] 1.75% | [2] 10.6% | [3] 8.5% | [4] -10.7% | [5] 1.1% | [6] -8.15%

O=c1c2cc([N+](=O)[O-])ccc2[nH]n1Cc1ccccn1
inactive: [1] 12.5% | [2] 10.2% | [3] -19.6% | [4] 9.45% | [5] -13.9% | [6] 3.8%

Reference: PubChem BioAssay (NCI)
